Results: the supplement of paper PMC9942566
± gives the standard deviation of the averaged measurements.

test system: Serratia marcescens K904 PosmB-luxCDABE reporter (pMQ747); assay: PosmB-lux reporter fold induction (RLU/OD600 relative to no-compound control), highest over Biolog concentrations; higher = stronger Rcs reporter activation; conditions: wild type K904; 4 h
Method: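 Serratia marcescens K904 (wild type) or its isogenic ΔrcsB mutant, carrying the Rcs-dependent PosmB-luxCDABE reporter plasmid pMQ747, was grown in LB at OD600 0.1 in Biolog Phenotype MicroArray plates PM11-20 for 4 h at 30-32°C. Each compound is present at 3-4 proprietary concentrations (not stated); per the Fig. S1 legend the value given is the highest fold over those wells. Three independent trials.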

Compound | PosmB-lux reporter fold induction
[Na+].[Na+].[O]=[W](=[O])([O-])[O-] [sodium tungstate] (Biolog plate: PM17, well positions: E9-12) | 1.69 ± 0.46
O=c1[nH]c(=O)n([C@H]2C[C@H](O)[C@@H](CO)O2)cc1C(F)(F)F [trifluorothymidine] (Biolog plate: PM18, well positions: B1-4) | 1.81 ± 0.69
Cn1nnnc1SCC1=C(C(=O)O)N2C(=O)[C@@H](NC(=O)[C@H](OC=O)c3ccccc3)[C@H]2SC1 [cefamandole nafate] (Biolog plate: PM17, well positions: G5-8) | 1.96 ± 0.53
Nc1ccn(C2OC(CO)C(O)C2O)c(=O)n1 [Cytosine-1-beta-D-arabino-furanoside] (Biolog plate: PM13, well positions: E1-4) | 1.5 ± 0.15
O=C(O)c1cc(O)c(O)c(O)c1 [gallic acid] (Biolog plate: PM19, well positions: A5-8) | 1.46 ± 0.28
C[n+]1c2cc(N)ccc2cc2ccc(N)cc21.Nc1ccc2cc3ccc(N)cc3nc2c1 [Acriflavine] (Biolog plate: PM14, well positions: A2-4) | 1.45 ± 0.32
O.O=S(=O)([O-])[O-].O=S(=O)([O-])[O-].O=S(=O)([O-])[O-].[Al+3].[Al+3] [aluminum sulfate] (Biolog plate: PM16, well positions: F9-12) | 1.33 ± 0.3
NC(=O)NO [Hydroxyurea] (Biolog plate: PM15, well positions: H5-8) | 13.1 ± 1.9
CC(C)(C)CC(C)(C)c1ccc(OCCOCC[N+](C)(C)Cc2ccccc2)cc1 [Benzethonium chloride] (Biolog plate: PM12, well positions: E9-12) | 2.27 ± 0.38
O=c1ccc2ccccc2o1 [coumarin] (Biolog plate: PM19, well positions: A9-12) | 1.03 ± 0.14
O=P(O)(O)OP(=O)(O)O [sodium pyrophosphate decahydrate] (Biolog plate: PM18, well positions: A5-8) | 1.27 ± 0.59
O=C1C=C(O)C(=O)c2ccccc21 [lawsone] (Biolog plate: PM19, well positions: E9-12) | 1.63 ± 0.34
CO/N=C(\C(=O)N[C@@H]1C(=O)N2C(C(=O)O)=C(COC(C)=O)CS[C@H]12)c1csc(N)n1 [cefotaxime] (Biolog plate: PM16, well positions: A2-4) | 0.992 ± 0.32
S=c1nc[nH]c2nc[nH]c12 [6-Mercapto-purine] (Biolog plate: PM13, well positions: C1-4) | 1.6 ± 0.2
Nc1c2ccccc2nc2ccccc12 [9-Aminoacridine] (Biolog plate: PM14, well positions: B1-4) | 1.7 ± 0.1
CC(C)NCC(O)COc1cccc2ccccc12 (racemic) [D,L-propranolol] (Biolog plate: PM20, well positions: B5-8) | 5.54 ± 2.8
Oc1c(I)cc(Cl)c2cccnc12 [5-chloro-7-iodo-8-hydroxy-quinoline] (Biolog plate: PM16, well positions: A9-12) | 1.27 ± 0.55
Oc1c(Cl)cc(Cl)c(Cl)c1Cc1c(O)c(Cl)cc(Cl)c1Cl [hexa-chlorophene] (Biolog plate: PM20, well positions: E9-12) | 1.62 ± 0.6
CCn1nc(C(=O)O)c(=O)c2cc3c(cc21)OCO3 [cinoxacin] (Biolog plate: PM16, well positions: D9-12) | 2.46 ± 0.85
OB(O)O [Boric acid] (Biolog plate: PM14, well positions: C1-4) | 1.77 ± 1.2

Compound | PosmB-lux reporter fold induction
c1ccc(-c2ccccn2)nc1 [2,2'-Dipyridyl] (Biolog plate: PM13, well positions: B5-8) | 1.97 ± 0.26
NCC[C@H](O)C(=O)N[C@@H]1C[C@H](N)[C@@H](O[C@H]2O[C@H](CN)[C@@H](O)[C@H](O)[C@H]2O)[C@H](O)[C@H]1O[C@H]1O[C@H](CO)[C@@H](O)[C@H](N)[C@H]1O [Amikacin] (Biolog plate: PM11, well positions: A2-4) | 1.4 ± 0.2
[Cl][Mn][Cl] [Manganese chloride] (Biolog plate: PM13, well positions: G5-8) | 1.25 ± 0.2
CN(C)c1ccc(O)c2c1C[C@H]1C[C@H]3[C@H](N(C)C)C(O)=C(C(N)=O)C(=O)[C@@]3(O)C(O)=C1C2=O [Minocycline] (Biolog plate: PM11, well positions: C9-12) | 2.54 ± 0.15
CO[C@H]1/C=C/O[C@@]2(C)Oc3c(C)c(O)c4c(O)c(c(/C=N/N5CCN(C)CC5)c(O)c4c3C2=O)NC(=O)/C(C)=C\C=C\[C@H](C)[C@H](O)[C@@H](C)[C@@H](O)[C@@H](C)[C@H](OC(C)=O)[C@@H]1C [Rifampicin] (Biolog plate: PM12, well positions: H5-8) | 4.01 ± 0.98
O=C([O-])c1ccccc1O.[Na+] [sodium salicylate (NSAID)] (Biolog plate: PM17, well positions: B1-4) | 5.52 ± 2
O=C(O)c1ccccc1S [Thiosalicylic acid] (Biolog plate: PM17, well positions: A9-12) | 1.12 ± 0.27
C1COCCOCCOCCOCCOCCO1 [18-crown-6 ether] (Biolog plate: PM20, well positions: D9-12) | 2.22 ± 0.31
CC(=O)OCC1=C(C(=O)O)N2C(=O)[C@@H](NC(=O)Cc3cccs3)[C@H]2SC1 [Cephalothin] (Biolog plate: PM11, well positions: H1-4) | 1.36 ± 0.043
O=C(O)CN(CCN(CC(=O)O)CC(=O)O)CC(=O)O (Biolog plate: PM15, well positions: B5-8) | 1.66 ± 0.13
CO[C@@]1(NC(=O)CSCC#N)C(=O)N2C(C(=O)O)=C(CSc3nnnn3C)CS[C@@H]21 [Cefmetazole] (Biolog plate: PM15, well positions: A9-12) | 1.21 ± 0.23
CC(Oc1ccccc1)C(=O)N[C@@H]1C(=O)N2[C@@H]1SC(C)(C)[C@@H]2C(=O)O (stereo not given in full) [phenethicillin] (Biolog plate: PM19, well positions: F1-4) | 86 ± 19
NO [hydroxylamine] (Biolog plate: PM19, well positions: G9-12) | 1.82 ± 0.33
O=C(O)/C=C/c1ccccc1 [cinnamic acid] (Biolog plate: PM19, well positions: C9-12) | 9.92 ± 5.1
CC1=CC(=O)c2ccccc2C1=O [Menadione] (Biolog plate: PM15, well positions: G9-12) | 3.74 ± 0.73
CCC(C)CCCC(=O)N[C@@H](CCN)C(=O)N[C@H](C(=O)N[C@@H](CCN)C(=O)N[C@H]1CCNC(=O)[C@H]([C@@H](C)O)NC(=O)[C@H](CCN)NC(=O)[C@H](CCN)NC(=O)[C@H](CC(C)C)NC(=O)[C@@H](CC(C)C)NC(=O)[C@H](CCN)NC1=O)[C@@H](C)O (stereo not given in full) [Colistin] (Biolog plate: PM11, well positions: C5-8) | 2.54 ± 0.89
Nc1ccc2cc3ccc(N)cc3nc2c1 [proflavine] (Biolog plate: PM20, well positions: D1-4) | 1.15 ± 0.24
CC1(C)S[C@@H]2[C@H](NC(=O)[C@H](N)c3ccc(O)cc3)C(=O)N2[C@H]1C(=O)O [Amoxicillin] (Biolog plate: PM11, well positions: B1-4) | 2.48 ± 0.35
Cc1noc(NS(=O)(=O)c2ccc(N)cc2)c1C [sulfisoxazole] (Biolog plate: PM18, well positions: C5-8) | 0.979 ± 0.2
CCn1cc(C(=O)O)c(=O)c2ccc(C)nc21 [Nalidixic Acid] (Biolog plate: PM11, well positions: E9-12) | 3.44 ± 0.51
